# Measured values taken from PubChem BioAssay (EPA / NIEHS).
# Inconclusive results are not listed. Active and inactive are the calls of the source. Rule for the calls: active = hit-call score of the fitted dose curve at least 0.9, where 1 is the maximum; inconclusive = response in the unintended direction; inactive = score below 0.9.
# Biological target: human Matrix Metalloproteinase-9 (MMP9), MMP9 (gene 4318) (UniProt P14780)
# Assay: NVS_ENZ_hMMP9: NovaScreen (NVS) Enzymatic Assay for human Matrix Metalloproteinase-9 (MMP9) (AID 2283190);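 note: active means inhibition seen as loss of fluorescence signal versus DMSO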
# Protocol: NVS_ENZ_hMMP9 is a biochemical, single-readout assay that uses extracted gene-proteins in a cell-free assay. Measurements were taken 1 hour after chemical dosing in a 96-well plate.NVS_ENZ_hMMP9 is one of one assay component(s) measured or calculated from the NVS_ENZ_hMMP9 assay. It is designed to make measurements of enzyme activity, a form of enzyme reporter, as detected with fluorescence intensity signals by Fluorescence technology.Data from the assay component NVS_ENZ_hMMP9 was analyzed into 1 assay endpoint. This assay endpoint, NVS_ENZ_hMMP9, was analyzed in the positive analysis fitting direction relative to DMSO as the negative control and baseline of activity. Using a type of enzyme reporter, loss-of-signal activity can be used to understand changes in the enzymatic activity as they relate to the gene MMP9. Furthermore, this assay endpoint can be referred to as a primary readout, because this assay has produced multiple assay endpoints where this one serves a enzymatic activity function. To generalize the intended target to other relatable targets, this assay endpoint is annotated to the protease intended target family, where the subfamily is matrix metalloproteinase.
# Binding assays used specific radioligands (tritiated, iodinated) with non-radioactive competitive displacement ligands in agonist or antagonist protocols (as indicated) and various reference compounds and inhibitors to titrate specific binding to receptors and transporters. Most enzyme assays (CYPs, kinases, phosphatases, proteases, HDACs) used recombinant protein and specific substrates (fluorescence mostly, some colorimetric and radioactive) and inhibitors, followed by a biochemical separation of substrate and product. All assays for the biochemical HTS were initially run in duplicate at a single concentration (10 uM for CYP450 assays and 25 uM for all others). […] Each assay was run with positive and negative controls, and concurrent controls on every plate. The follow-up (secondary) screen tested active chemical-pairs in concentration series, as well as a few additional assays not tested in the primary screen, some selected negative inactives, and several cases re-run in the concentration series for confirmatory purposes.
# human Matrix Metalloproteinase-9 (MMP9), MMP9 (gene 4318), sequence (P14780 whole entry, looked up): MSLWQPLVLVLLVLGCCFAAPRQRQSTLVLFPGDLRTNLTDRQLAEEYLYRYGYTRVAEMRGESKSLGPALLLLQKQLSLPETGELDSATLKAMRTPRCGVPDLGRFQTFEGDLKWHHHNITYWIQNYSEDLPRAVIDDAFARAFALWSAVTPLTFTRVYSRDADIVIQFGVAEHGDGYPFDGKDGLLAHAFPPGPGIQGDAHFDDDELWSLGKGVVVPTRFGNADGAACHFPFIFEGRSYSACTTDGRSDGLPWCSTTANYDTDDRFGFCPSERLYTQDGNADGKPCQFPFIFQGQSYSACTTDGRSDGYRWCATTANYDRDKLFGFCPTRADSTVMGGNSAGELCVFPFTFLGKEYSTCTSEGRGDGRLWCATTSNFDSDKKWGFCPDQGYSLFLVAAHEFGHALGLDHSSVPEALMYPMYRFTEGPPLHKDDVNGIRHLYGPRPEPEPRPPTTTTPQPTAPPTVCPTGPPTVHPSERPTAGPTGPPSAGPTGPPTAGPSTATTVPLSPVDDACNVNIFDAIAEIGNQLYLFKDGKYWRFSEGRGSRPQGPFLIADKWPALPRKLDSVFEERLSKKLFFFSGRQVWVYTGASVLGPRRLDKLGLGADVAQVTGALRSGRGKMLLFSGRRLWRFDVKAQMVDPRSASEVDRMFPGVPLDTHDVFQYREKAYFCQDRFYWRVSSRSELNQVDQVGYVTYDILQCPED
SMILES,outcome,AC50
NS(=O)(=O)c1cc2c(cc1Cl)NCNS2(=O)=O,inactive,–
Nc1ccccc1N,inactive,–
Cc1c(C(=O)O)c(O)cc2c1C(=O)c1c(O)c([C@@H]3O[C@H](CO)[C@@H](O)[C@H](O)[C@H]3O)c(O)c(O)c1C2=O,–,4.45 µM (active)
CCCCc1ccc2c(n1)[C@@H](c1ccc(OC)cc1C[C@H](C)C(=O)O)[C@H](C(=O)O)[C@H]2c1ccc2c(c1)OCO2,inactive,–
CCCc1cc(=O)[nH]c(=S)[nH]1,–,8.66 µM (active)
NCCO,inactive,–
O=C(N[C@@H](Cc1ccccc1)[C@@H](O)C(=O)N1C[C@@H](O)[C@@H](O)C1)c1cc2cc(Cl)ccc2[nH]1,inactive,–
O=C(O)Cc1ccccc1Nc1c(Cl)cccc1Cl,inactive,–
CNC(=O)[C@H]1O[C@@H](n2cnc3c(NCc4cc(Cl)ccc4OCc4cc(C)no4)ncnc32)[C@H](O)[C@@H]1N,–,8.35 µM (active)
CCNc1cccc(C)c1,inactive,–
